Consider 36 compounds from PubChem BioAssay (EPA / NIEHS).

Calls of active or inactive are those of the source. How the source made its calls: active means hit-call score of the fitted dose curve at least 0.9, where 1 is the maximum; inactive means score below 0.9.

One assay in a line: ATG_NRF2_ARE_CIS: Attagene CIS-FACTORIAL HepG2 Assay for human Nuclear Factor Erythroid 2 Related Factor 2 (NFR2) response to Antioxidant Response Elements (ARE) (AID 2282992).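 On AC50: reporter mRNA level measured by RT-PCR and capillary electrophoresis fluorescence.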 As to conditions: HepG2 Attagene ARE/NRF2 reporter, transcription factor activity; actives raise or lower the signal. The essentials: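 HepG2 cells transiently transfected with multiplexed cis-regulated reporter transcription units measure endogenous transcription factor activity. Reporter mRNA at 24 h is quantified by RT-PCR, fluorescent labelling and capillary electrophoresis, with bidirectional fitting relative to DMSO.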
For `CCNC(=O)NC(=O)C(C#N)=NOC`, the call was inactive.
A word on the AC50: it is the concentration at which the activity in the assay is half-maximal. As to `CNC(=O)N(C)c1nnc(C(C)(C)C)s1`, the AC50 was 60.1 µM (active).
On the same count and under the same terms, in the case of `C=CCOC(=O)C(C)(C)OC(=O)c1cc(-n2c(=O)cc(C(F)(F)F)n(C)c2=O)ccc1Cl` it was 21.9 µM (active).
With `O=P(O)(O)CCCl`, the compound was called inactive.
Turning to `CCN(CC)C(=O)C(C)Oc1cccc2ccccc12` (configuration not stated), the concentration at half-maximal activity (AC50) is 0.485 µM (active).
On to `Clc1cccc(C(Cl)(Cl)Cl)n1`, for which the result was inactive.
On the same count and under the same terms, with `Nc1cnn(-c2ccccc2)c(=O)c1Cl` the entry was “inactive”; with `Cn1c(-c2ccccc2)cc(-c2ccccc2)[n+]1C`, “inactive”.
Take `CC1(C)CON(Cc2ccccc2Cl)C1=O`: the AC50 was 44.1 µM (active).
As to `OC(c1ccc(Cl)cc1)(c1ccc(Cl)cc1)C(Cl)(Cl)Cl`, the compound was classed as inactive.
As for `COC(=O)N(C(=O)N1CO[C@@]2(C(=O)OC)Cc3cc(Cl)ccc3C2=N1)c1ccc(OC(F)(F)F)cc1`, the half-maximal activity concentration (AC50) was 4.35 µM (active).
The same measure, in the same setting: in the case of `COc1ccc(-c2ccccc2)cc1NNC(=O)OC(C)C` it was 6.71 µM (active).
Turning to `CCNP(=S)(OC)O/C(C)=C/C(=O)OC(C)C` (configuration not stated), the half-maximal activity concentration (AC50) was 7.44 µM (active).
On the same count and under the same terms, in the case of `COC(=O)c1c(C(F)F)nc(C(F)(F)F)c(C2=NCCS2)c1CC(C)C` it was 2.14 µM (active); in that of `CCOc1cc(C(C)(C)C)ccc1C1COC(c2c(F)cccc2F)=N1` (configuration not stated), 1.62 µM (active).
In the case of `COC(=O)NS(=O)(=O)c1ccc(N)cc1`, the result was inactive.
Still for that read-out and setting: in the case of `COP(=O)(OC)O/C(C)=C/C(=O)N(C)C` it was “inactive”; in that of `Cc1ccc(N=CN(C)C=Nc2ccc(C)cc2C)c(C)c1`, “inactive”.
Still for that read-out and setting: in the case of `CCSC(=O)N1CCCCCC1` it was “inactive”.
For the compound `COCC(C)N(C(=O)CCl)c1c(C)csc1C` (configuration not stated), the AC50 is 2.31 µM (active).
On the same count and under the same terms, in the case of `CCOC(=O)C(C)OC(=O)c1cc(Oc2ccc(C(F)(F)F)cc2Cl)ccc1[N+](=O)[O-]` (configuration not stated) it was 17.2 µM (active).
On the same count and under the same terms, with `Cc1cnc(C2=NC(C)(C(C)C)C(=O)N2)c(C(=O)O)c1` (configuration not stated) the figure was 13 µM (active).
On to `CNC(=O)Oc1cccc2ccccc12`, for which the AC50 is 15.6 µM (active).
Regarding `N#Cc1c(Cl)cccc1Cl`, the AC50 is 13.7 µM (active).
Same read-out and setting: with `CC1(C)C(C(=O)OC(C#N)c2cccc(Oc3ccccc3)c2)C1(C)C` (configuration not stated) the figure was 0.913 µM (active).
As to `O=C(O)c1c(Cl)ccc2cc(Cl)cnc12`, the result was inactive.
Still for that read-out and setting: with `Nc1c(Cl)c(F)nc(OCC(=O)O)c1Cl` the entry was “inactive”.
Turning to `CCCCC(O)(Cn1cncn1)c1ccc(Cl)cc1Cl` (configuration not stated), the AC50 was 20.8 µM (active).
Turning to `CCC(C)n1c(=O)[nH]c(C)c(Br)c1=O` (configuration not stated), the outcome was inactive.
On the same count and under the same terms, with `CN/C(=N\[N+](=O)[O-])NCc1cnc(Cl)s1` the entry was “inactive”.
As to `Clc1nc(Cl)nc(Nc2ccccc2Cl)n1`, the concentration at half-maximal activity (AC50) was 29.4 µM (active).
The same measure, in the same setting: with `CN=C=S` the figure was 13.8 µM (active).
With `CC(C)Nc1nc(Cl)nc(NC(C)C)n1`, the compound was called inactive.
Turning to `O=C1C2CC=CCC2C(=O)N1SC(Cl)(Cl)Cl` (configuration not stated), the compound was classed as inactive.
Take `CCOc1nc(C(Cl)(Cl)Cl)ns1`: the AC50 was 22.9 µM (active).
On to `CCN(CC)c1nc(C)cc(OP(=S)(OC)OC)n1`, for which the compound was called inactive.

A further assay can be described thus: ATG_Oct_MLP_CIS: Attagene CIS-FACTORIAL HepG2 Assay for human Octamer-Binding Transcription Factor (Oct) (AID 2282993). As to conditions: HepG2 Attagene cis-factorial Oct reporter, mRNA; actives raise or lower the signal. In short, it runs like this: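 Read-out: reporter mRNA via RT-PCR plus capillary electrophoresis of 6-FAM-labelled fragments. Transiently transfected HepG2, 24 h exposure, endogenous TF activity on cis elements. Gain or loss of signal fitted relative to DMSO.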
Turning to `CCNC(=O)NC(=O)C(C#N)=NOC`, the outcome was inactive.
Same read-out and setting: with `CNC(=O)N(C)c1nnc(C(C)(C)C)s1` the entry was “inactive”; with `C=CCOC(=O)C(C)(C)OC(=O)c1cc(-n2c(=O)cc(C(F)(F)F)n(C)c2=O)ccc1Cl`, “inactive”; with `O=P(O)(O)CCCl`, “inactive”.
As for `CCN(CC)C(=O)C(C)Oc1cccc2ccccc12` (configuration not stated), the AC50 was 4.2 µM (active).
With `Clc1cccc(C(Cl)(Cl)Cl)n1`, the result was inactive.
Same read-out and setting: with `Nc1cnn(-c2ccccc2)c(=O)c1Cl` the entry was “inactive”; with `Cn1c(-c2ccccc2)cc(-c2ccccc2)[n+]1C`, “inactive”; with `CC1(C)CON(Cc2ccccc2Cl)C1=O`, “inactive”.
Same read-out and setting: in the case of `OC(c1ccc(Cl)cc1)(c1ccc(Cl)cc1)C(Cl)(Cl)Cl` it was “inactive”.
Take `COC(=O)N(C(=O)N1CO[C@@]2(C(=O)OC)Cc3cc(Cl)ccc3C2=N1)c1ccc(OC(F)(F)F)cc1`: the concentration at half-maximal activity (AC50) was 1.71 µM (active).
For `COc1ccc(-c2ccccc2)cc1NNC(=O)OC(C)C`, the AC50 was 0.882 µM (active).
For `CCNP(=S)(OC)O/C(C)=C/C(=O)OC(C)C` (configuration not stated), the call was inactive.
For `COC(=O)c1c(C(F)F)nc(C(F)(F)F)c(C2=NCCS2)c1CC(C)C`, the AC50 is 9.92 µM (active).
Regarding `CCOc1cc(C(C)(C)C)ccc1C1COC(c2c(F)cccc2F)=N1` (configuration not stated), the AC50 is 0.581 µM (active).
Consider `COC(=O)NS(=O)(=O)c1ccc(N)cc1`, for which the call was inactive.
Still for that read-out and setting: with `COP(=O)(OC)O/C(C)=C/C(=O)N(C)C` the entry was “inactive”; with `Cc1ccc(N=CN(C)C=Nc2ccc(C)cc2C)c(C)c1`, “inactive”; with `CCSC(=O)N1CCCCCC1`, “inactive”.
Same read-out and setting: with `COCC(C)N(C(=O)CCl)c1c(C)csc1C` (configuration not stated) the entry was “inactive”; with `CCOC(=O)C(C)OC(=O)c1cc(Oc2ccc(C(F)(F)F)cc2Cl)ccc1[N+](=O)[O-]` (configuration not stated), “inactive”; with `Cc1cnc(C2=NC(C)(C(C)C)C(=O)N2)c(C(=O)O)c1` (configuration not stated), “inactive”.
Regarding `CNC(=O)Oc1cccc2ccccc12`, the AC50 was 50 µM (active).
`N#Cc1c(Cl)cccc1Cl`: the compound was called inactive.
Consider `CC1(C)C(C(=O)OC(C#N)c2cccc(Oc3ccccc3)c2)C1(C)C` (configuration not stated), for which the result was inactive.
`O=C(O)c1c(Cl)ccc2cc(Cl)cnc12`: the compound was called inactive.
`Nc1c(Cl)c(F)nc(OCC(=O)O)c1Cl`: the result was inactive.
In the case of `CCCCC(O)(Cn1cncn1)c1ccc(Cl)cc1Cl` (configuration not stated), the half-maximal activity concentration (AC50) was 62.5 µM (active).
Turning to `CCC(C)n1c(=O)[nH]c(C)c(Br)c1=O` (configuration not stated), the compound was classed as inactive.
The same measure, in the same setting: with `CN/C(=N\[N+](=O)[O-])NCc1cnc(Cl)s1` the entry was “inactive”.
The same measure, in the same setting: in the case of `Clc1nc(Cl)nc(Nc2ccccc2Cl)n1` it was “inactive”.
`CN=C=S`: the AC50 was 26.1 µM (active).
Take `CC(C)Nc1nc(Cl)nc(NC(C)C)n1`: the result was inactive.
The same measure, in the same setting: with `O=C1C2CC=CCC2C(=O)N1SC(Cl)(Cl)Cl` (configuration not stated) the entry was “inactive”.
For the compound `CCOc1nc(C(Cl)(Cl)Cl)ns1`, the AC50 is 43.5 µM (active).
On the same count and under the same terms, in the case of `CCN(CC)c1nc(C)cc(OP(=S)(OC)OC)n1` it was 8.94 µM (active).
